# Columns and labels:
# Experiment in all cases: DAPPL (digital affinity profiling via proximity ligation, sequencing); 10 mM Tris-HCl pH 7.5, 50 mM NaCl, 1 mM DTT, 4% glycerol, room temperature, 30 min; GST-TFs on glutathione beads, 16-mer random dsDNA library, 0.1% formaldehyde crosslink after washing; high values mean tight binding
# Details in all cases: protein: recombinant; tags: N-terminal GST; dsDNA, one strand shown
# [1] = biological target: T1, FLI1 (Homo sapiens, UniProt Q01543 1-452)
# T1 sequence: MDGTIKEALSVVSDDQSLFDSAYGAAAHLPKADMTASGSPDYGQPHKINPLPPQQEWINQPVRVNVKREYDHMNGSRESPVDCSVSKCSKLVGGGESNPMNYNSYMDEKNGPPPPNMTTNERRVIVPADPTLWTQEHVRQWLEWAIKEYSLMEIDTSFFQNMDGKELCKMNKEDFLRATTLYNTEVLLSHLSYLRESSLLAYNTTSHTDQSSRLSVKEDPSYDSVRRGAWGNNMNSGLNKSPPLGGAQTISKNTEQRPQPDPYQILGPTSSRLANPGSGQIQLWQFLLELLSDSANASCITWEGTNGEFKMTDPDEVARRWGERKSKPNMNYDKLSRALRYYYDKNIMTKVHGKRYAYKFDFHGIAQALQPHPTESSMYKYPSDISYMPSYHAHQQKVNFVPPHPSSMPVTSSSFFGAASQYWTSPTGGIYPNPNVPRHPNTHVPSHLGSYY
# In short: (§1)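 Binding signal is each hexamer's read frequency for a factor divided by its frequency in the tag-only sample. The factors were GST-fused human transcription factors from yeast, captured on glutathione beads, DNA-barcoded and pooled with that sample. Pools were incubated with 200 nmole of a random double-stranded 16-mer DNA library in Tris/NaCl/DTT/glycerol buffer at room temperature for 30 min, then washed, crosslinked with 0.1% formaldehyde, proximity-ligated with BsaI/T4 ligase (1 h, 37 °C), PCR-amplified and sequenced on an Illumina NextSeq500.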
# [2] = biological target: T2, ELK1 (Homo sapiens, UniProt P19419 1-428)
# T2 sequence: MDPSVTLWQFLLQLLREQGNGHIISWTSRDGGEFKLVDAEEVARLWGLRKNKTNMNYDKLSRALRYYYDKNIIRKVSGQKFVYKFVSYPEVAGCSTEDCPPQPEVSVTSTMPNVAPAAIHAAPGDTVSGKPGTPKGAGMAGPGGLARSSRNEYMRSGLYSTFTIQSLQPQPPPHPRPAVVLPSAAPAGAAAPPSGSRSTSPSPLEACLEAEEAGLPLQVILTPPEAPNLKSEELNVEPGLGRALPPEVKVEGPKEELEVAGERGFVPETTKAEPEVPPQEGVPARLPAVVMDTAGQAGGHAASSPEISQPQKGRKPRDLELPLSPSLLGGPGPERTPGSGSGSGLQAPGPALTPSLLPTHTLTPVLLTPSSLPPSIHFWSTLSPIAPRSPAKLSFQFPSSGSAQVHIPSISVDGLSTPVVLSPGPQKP
# In short: as §1
# [3] = biological target: T3, GABPA (Homo sapiens, UniProt Q06546 1-454)
# T3 sequence: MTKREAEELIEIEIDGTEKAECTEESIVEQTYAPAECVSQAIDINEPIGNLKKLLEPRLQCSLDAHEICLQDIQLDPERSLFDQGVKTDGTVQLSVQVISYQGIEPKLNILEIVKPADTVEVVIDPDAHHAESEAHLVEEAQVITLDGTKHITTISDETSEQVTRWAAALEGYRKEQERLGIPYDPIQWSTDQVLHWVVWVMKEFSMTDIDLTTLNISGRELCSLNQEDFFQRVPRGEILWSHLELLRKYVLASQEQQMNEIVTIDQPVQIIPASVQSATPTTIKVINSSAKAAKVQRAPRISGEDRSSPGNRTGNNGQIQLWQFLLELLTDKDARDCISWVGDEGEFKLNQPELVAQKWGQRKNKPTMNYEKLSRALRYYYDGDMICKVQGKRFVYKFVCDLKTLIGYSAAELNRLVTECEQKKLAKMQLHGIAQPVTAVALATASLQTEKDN
# In short: as §1
# [4] = biological target: T4, ERG (Homo sapiens, UniProt P11308 1-479)
# T4 sequence: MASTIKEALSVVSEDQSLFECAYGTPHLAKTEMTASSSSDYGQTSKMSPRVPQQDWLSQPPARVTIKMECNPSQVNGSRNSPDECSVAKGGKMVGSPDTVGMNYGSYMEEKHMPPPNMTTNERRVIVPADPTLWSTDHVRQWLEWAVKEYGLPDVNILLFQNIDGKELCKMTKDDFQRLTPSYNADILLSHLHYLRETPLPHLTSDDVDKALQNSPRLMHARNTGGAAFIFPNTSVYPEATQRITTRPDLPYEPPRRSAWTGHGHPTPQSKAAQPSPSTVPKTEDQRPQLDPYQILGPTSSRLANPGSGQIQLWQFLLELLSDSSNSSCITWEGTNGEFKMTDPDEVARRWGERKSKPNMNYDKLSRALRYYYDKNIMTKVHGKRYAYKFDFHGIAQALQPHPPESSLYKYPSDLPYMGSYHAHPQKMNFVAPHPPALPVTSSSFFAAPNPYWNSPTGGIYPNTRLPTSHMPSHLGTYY
# In short: as §1
# [5] = biological target: ELF1 (Homo sapiens, UniProt P32519 1-619)
# In short: as §1
# [6] = biological target: T5, EHF (Homo sapiens, UniProt Q9NZC4 1-300)
# T5 sequence: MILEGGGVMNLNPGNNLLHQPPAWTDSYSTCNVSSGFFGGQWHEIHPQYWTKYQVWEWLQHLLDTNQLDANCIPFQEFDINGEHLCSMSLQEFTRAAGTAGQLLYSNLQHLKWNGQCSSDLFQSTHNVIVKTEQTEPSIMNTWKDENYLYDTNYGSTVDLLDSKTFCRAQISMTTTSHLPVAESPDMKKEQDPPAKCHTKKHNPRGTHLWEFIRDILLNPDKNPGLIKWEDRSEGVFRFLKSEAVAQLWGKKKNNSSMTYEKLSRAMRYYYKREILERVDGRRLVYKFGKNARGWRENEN
# In short: as §1
# [7] = biological target: SPI1 (Homo sapiens, UniProt P17947 1-270)
# In short: as §1
# [8] = biological target: SPIB (Homo sapiens, UniProt Q01892 1-262)
# In short: as §1
# [9] = biological target: T6, ELK3 (Homo sapiens, UniProt P41970 1-407)
# T6 sequence: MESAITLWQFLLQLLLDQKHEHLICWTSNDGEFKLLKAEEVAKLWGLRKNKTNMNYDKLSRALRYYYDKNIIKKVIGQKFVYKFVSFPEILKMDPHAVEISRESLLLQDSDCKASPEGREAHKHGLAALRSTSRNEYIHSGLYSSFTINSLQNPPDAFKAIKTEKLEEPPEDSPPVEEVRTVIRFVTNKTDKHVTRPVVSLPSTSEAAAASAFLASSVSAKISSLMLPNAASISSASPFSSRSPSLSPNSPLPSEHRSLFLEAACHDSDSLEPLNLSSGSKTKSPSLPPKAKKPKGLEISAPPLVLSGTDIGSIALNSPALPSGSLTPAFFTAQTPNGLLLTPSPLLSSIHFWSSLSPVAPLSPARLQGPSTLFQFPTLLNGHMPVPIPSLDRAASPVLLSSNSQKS
# In short: as §1
# ELF1, sequence (P32519 whole entry): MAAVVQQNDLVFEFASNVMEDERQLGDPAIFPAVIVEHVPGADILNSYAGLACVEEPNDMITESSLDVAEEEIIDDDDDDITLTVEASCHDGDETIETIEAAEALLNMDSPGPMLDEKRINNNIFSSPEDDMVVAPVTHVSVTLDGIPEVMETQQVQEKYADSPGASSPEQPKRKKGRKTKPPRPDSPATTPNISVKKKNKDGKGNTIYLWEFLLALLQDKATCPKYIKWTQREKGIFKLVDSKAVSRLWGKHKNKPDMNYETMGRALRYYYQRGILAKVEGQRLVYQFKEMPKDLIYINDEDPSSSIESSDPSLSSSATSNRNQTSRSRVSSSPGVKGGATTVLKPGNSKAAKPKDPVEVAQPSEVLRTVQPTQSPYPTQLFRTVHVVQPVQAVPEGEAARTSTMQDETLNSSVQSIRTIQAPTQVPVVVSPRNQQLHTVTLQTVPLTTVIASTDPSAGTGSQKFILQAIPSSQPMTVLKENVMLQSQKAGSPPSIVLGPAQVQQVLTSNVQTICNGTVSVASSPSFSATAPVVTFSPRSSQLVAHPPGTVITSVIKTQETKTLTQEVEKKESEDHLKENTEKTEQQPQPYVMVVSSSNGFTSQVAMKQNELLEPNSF
# SPIB, sequence (Q01892 whole entry): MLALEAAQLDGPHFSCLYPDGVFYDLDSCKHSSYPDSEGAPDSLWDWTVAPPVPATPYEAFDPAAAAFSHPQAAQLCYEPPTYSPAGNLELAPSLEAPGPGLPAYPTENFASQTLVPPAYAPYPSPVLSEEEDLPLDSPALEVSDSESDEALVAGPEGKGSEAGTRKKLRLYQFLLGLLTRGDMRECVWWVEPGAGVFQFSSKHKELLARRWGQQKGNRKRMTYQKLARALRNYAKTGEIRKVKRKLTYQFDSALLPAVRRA
Sequence,binding signal [1],binding signal [2],binding signal [3],binding signal [4],binding signal [5],binding signal [6],binding signal [7],binding signal [8],binding signal [9]
TACATT,"1.32 fold enrichment (6-mer frequency, TF over GST control)","1.17 fold enrichment (6-mer frequency, TF over GST control)","1.23 fold enrichment (6-mer frequency, TF over GST control)","1.21 fold enrichment (6-mer frequency, TF over GST control)","1.26 fold enrichment (6-mer frequency, TF over GST control)","1.19 fold enrichment (6-mer frequency, TF over GST control)","1.14 fold enrichment (6-mer frequency, TF over GST control)","1.29 fold enrichment (6-mer frequency, TF over GST control)","1.23 fold enrichment (6-mer frequency, TF over GST control)"
ACCACT,"1.28 fold enrichment (6-mer frequency, TF over GST control)","1.22 fold enrichment (6-mer frequency, TF over GST control)","1.35 fold enrichment (6-mer frequency, TF over GST control)","1.27 fold enrichment (6-mer frequency, TF over GST control)","1.31 fold enrichment (6-mer frequency, TF over GST control)","1.25 fold enrichment (6-mer frequency, TF over GST control)","1.38 fold enrichment (6-mer frequency, TF over GST control)","1.19 fold enrichment (6-mer frequency, TF over GST control)","1.21 fold enrichment (6-mer frequency, TF over GST control)"
AGTTCC,"2.16 fold enrichment (6-mer frequency, TF over GST control)","2.17 fold enrichment (6-mer frequency, TF over GST control)","1.9 fold enrichment (6-mer frequency, TF over GST control)","2.2 fold enrichment (6-mer frequency, TF over GST control)","1.95 fold enrichment (6-mer frequency, TF over GST control)","2.11 fold enrichment (6-mer frequency, TF over GST control)","2.62 fold enrichment (6-mer frequency, TF over GST control)","2.36 fold enrichment (6-mer frequency, TF over GST control)","1.99 fold enrichment (6-mer frequency, TF over GST control)"
CTATTA,"1.18 fold enrichment (6-mer frequency, TF over GST control)","1.05 fold enrichment (6-mer frequency, TF over GST control)","1.06 fold enrichment (6-mer frequency, TF over GST control)","1.07 fold enrichment (6-mer frequency, TF over GST control)","1.09 fold enrichment (6-mer frequency, TF over GST control)","1.12 fold enrichment (6-mer frequency, TF over GST control)","1.1 fold enrichment (6-mer frequency, TF over GST control)","1.13 fold enrichment (6-mer frequency, TF over GST control)","1.04 fold enrichment (6-mer frequency, TF over GST control)"
TACTTA,"1.17 fold enrichment (6-mer frequency, TF over GST control)","1.18 fold enrichment (6-mer frequency, TF over GST control)","1.15 fold enrichment (6-mer frequency, TF over GST control)","1.16 fold enrichment (6-mer frequency, TF over GST control)","1.22 fold enrichment (6-mer frequency, TF over GST control)","1.33 fold enrichment (6-mer frequency, TF over GST control)","1.21 fold enrichment (6-mer frequency, TF over GST control)","1.15 fold enrichment (6-mer frequency, TF over GST control)","1.42 fold enrichment (6-mer frequency, TF over GST control)"
TGCAAC,"1.27 fold enrichment (6-mer frequency, TF over GST control)","1.32 fold enrichment (6-mer frequency, TF over GST control)","1.4 fold enrichment (6-mer frequency, TF over GST control)","1.41 fold enrichment (6-mer frequency, TF over GST control)","1.35 fold enrichment (6-mer frequency, TF over GST control)","1.36 fold enrichment (6-mer frequency, TF over GST control)","1.28 fold enrichment (6-mer frequency, TF over GST control)","1.34 fold enrichment (6-mer frequency, TF over GST control)","1.43 fold enrichment (6-mer frequency, TF over GST control)"
CGCGTC,"1.33 fold enrichment (6-mer frequency, TF over GST control)","1.24 fold enrichment (6-mer frequency, TF over GST control)","1.26 fold enrichment (6-mer frequency, TF over GST control)","1.27 fold enrichment (6-mer frequency, TF over GST control)","1.28 fold enrichment (6-mer frequency, TF over GST control)","1.25 fold enrichment (6-mer frequency, TF over GST control)","1.27 fold enrichment (6-mer frequency, TF over GST control)","1.32 fold enrichment (6-mer frequency, TF over GST control)","1.08 fold enrichment (6-mer frequency, TF over GST control)"

# Source: PMC7862700, “An all-to-all approach to the identification of sequence-specific readers for epigenetic DNA modifications on cytosine”
